According to PubChem BioAssay AID1778 (Sanford-Burnham Center for Chemical Genomics, 2009):
In all, about 290,000 compounds went through this assay and about 260 (0.09%) were called active. Cut-off read from the data, not from the text of the source: active = inhibition above about 50%; inactive = the rest. Only a selection was taken, and actives are over-represented in it overall. Measured potencies and affinities stand elsewhere.

What follows are molecules tested against Kappa-type opioid receptor (Homo sapiens) (UniProt P41145) (assay: kappa opioid receptor blockers – cell-based, luminescence, uHTS (AID 1778)). Conditions: KOR beta-arrestin recruitment, antagonist mode, stronger effect = higher value; at 10 µM unless noted.
Chain of Kappa-type opioid receptor (Homo sapiens) (P41145 whole entry, looked up): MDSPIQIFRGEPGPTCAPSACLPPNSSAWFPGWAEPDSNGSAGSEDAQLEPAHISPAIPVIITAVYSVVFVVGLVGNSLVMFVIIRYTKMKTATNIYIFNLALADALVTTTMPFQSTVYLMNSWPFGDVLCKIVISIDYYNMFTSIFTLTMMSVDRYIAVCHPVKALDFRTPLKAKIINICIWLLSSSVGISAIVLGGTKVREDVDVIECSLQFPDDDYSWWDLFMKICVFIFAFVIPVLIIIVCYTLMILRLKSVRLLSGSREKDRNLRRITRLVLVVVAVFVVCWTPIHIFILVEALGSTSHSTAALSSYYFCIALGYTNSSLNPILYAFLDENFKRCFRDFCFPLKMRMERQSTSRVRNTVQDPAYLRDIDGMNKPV

inhibition, inactive:
CCN(CC)CC#Cc1ccc(C)cc1 -6.4%, COc1ccc2nc(N3C(=O)CNC3=S)sc2c1 59.9%, Cc1cccc(N2CCCn3c2nc2c3c(=O)n(CCN3CCOCC3)c(=O)n2C)c1 -4%, CCCCN1C(=O)C2(OCCCO2)c2cccc(C)c21 -40.4% [at 20 µM], CS(=O)(=O)c1ccc2nc(NC(=O)c3ccc(Cl)cc3)sc2c1 -55% [at 20 µM], COc1ccc(NC(=O)CSc2nc3sc(C)cc3c(=O)n2C)c(OC)c1 -25.7%, Cc1ccccc1-c1nc(CS(=O)(=O)CC(=O)N2CCOCC2)c(C)o1 -6%, Cc1c(C(=O)O)[nH]c2c1C(=O)CC(c1ccccc1)C2 (stereo unspecified) -26.9%, N#C/C(=C/c1ccco1)C(N)=S -13.4%, COc1ccc(C(=O)N/N=C(\C)CC(=O)Nc2ccccn2)cc1OC 3.4%, CC(=O)/C(=N\Nc1ccccc1)Sc1cccc2cccnc12 13.9%, O=C(O)c1ccccc1S(=O)(=O)NCC(O)COc1ccc(Br)cc1 (stereo unspecified) 22.9%, Cc1cccc(NC(=O)CSc2cccc3cccnc23)c1 -3%, CN(C)S(=O)(=O)c1cccc(NC(=O)c2cc(=O)[nH]c3ccccc23)c1 -14.8% [at 20 µM], COc1cc(/C=C/c2ccc3cccc(O)c3n2)cc(Br)c1OC -20%, Cc1cccc(C(=O)OCC(=O)Nc2ccc(N3CCCCC3)cc2)c1O -7.8%, Cc1cccc(N2CCN(S(=O)(=O)c3cccc4nonc34)CC2)c1C 3%, COc1ccc(NC(=O)/C(Cl)=C(/Cl)S(=O)(=O)Cc2ccc(C)cc2)cn1 47.9%, CSCCNC(=O)c1ccc(OC2CCN(S(=O)(=O)N(C)C)CC2)cc1 11.7% [at 20 µM], CN1CC(=O)N(CC(=O)NCc2ccc(F)cc2)c2ccccc2C1=O 3%, Cc1cccnc1Nc1nc(-c2ccc(O)cc2)cs1 17.8%, COc1ccc(OC)c(-n2c(SCC(C)=O)nnc2-c2cccc(S(=O)(=O)N(C)C)c2)c1 21.3%, COc1ccc(C(=O)/C=C/C(=O)N(Cc2ccccc2)C(C(=O)NC2CCCCC2)c2ccncc2)c(O)c1 (stereo unspecified) 9.1%, O=S(=O)(Nc1ccccc1O)c1cccc2cccnc12 9.3%, CCN(CC)S(=O)(=O)c1cc(OC)ccc1N=Nc1ccc(O)c2ncccc12 -5.1%, Cc1ccc(C(=O)N/C(=C\c2ccc(F)cc2)C(=O)NCCCn2ccnc2)cc1 21.6%, Cc1c(C(=O)Nc2ccc3c(c2)OCO3)oc2ccccc12 -1.2%, C=C1C(=O)O[C@@H]2C[C@@H](C)[C@@H]3C=CC(=O)[C@@]3(C)[C@@H](OC(C)=O)[C@H]12 26.1%, CC(=O)O[C@@H]1[C@H]2[C@@H](C[C@@H](C)[C@@H]3C=CC(=O)[C@@]13C)OC(=O)[C@@H]2C 23.9%, CC(NC(=O)Cn1cc(C(F)(F)F)ccc1=O)c1ccc(F)cc1 (stereo unspecified) -19.7%, O=C(C#Cc1ccccc1)c1cccc([N+](=O)[O-])c1 -9.6%, O=C(c1ccc(CNS(=O)(=O)c2ccc(Br)cc2)cc1)N1CCCCCC1 -30.5%, COc1ccc(C(=O)/C=C/C(=O)N(CC(=O)NC2CCCCC2)Cc2cccs2)c(O)c1 26.6%, CN1/C(=C\C=O)C(C)(C)c2ccccc21 -23.9%, CCCCN(CCCNC(=O)C1CCN(S(=O)(=O)N2CCOCC2)CC1)Cc1ccccc1 28.7%, N#CC1=C(N)Oc2n[nH]c(-c3ccccc3)c2C1c1cccc(OC(=O)N2CCOCC2)c1 (stereo unspecified) 15.5%, COCc1nnc(NC(=O)CCCOc2ccccc2OC)s1 -4.2%, CCc1nn(CC(=O)NCCCN(C)Cc2ccccc2)c(=O)c2cc3sc(C)cc3n12 1.9%, Cc1cc(C(C)(C)C)oc1C(=O)N(CC(=O)NC1CCCC1)Cc1ccccc1Cl 0.8%, COc1cc(Br)cc(-c2nc3c(c(=O)[nH]c(=O)n3Cc3ccccc3)n2C)c1O 7.6%, COc1ccc(C(=O)/C=C/C(=O)N(CC(=O)NC2CCCCC2)Cc2ccc(F)cc2)c(O)c1 33.1%, CCNc1cc(Nc2c(C)n(C)n(-c3ccccc3)c2=O)c([N+](=O)[O-])c2nonc12 13.1%, C(=C\c1ccccc1)/CSc1ccccn1 -4.7%, Cc1cc(C)cc(NC(=O)CSc2nnc(-c3cc(C)[nH]n3)n2N)c1 -17.6%, CC(NCCC(c1ccccc1)c1ccccc1)c1ccccc1 (stereo unspecified) -18.9%, Cn1c(C(=O)NCc2cccnc2)cc2sccc21 26.2%, Cc1cc(NCc2ccccn2)n2c(nc3ccccc32)c1C#N 18.9% [at 20 µM], C#CCOCCOCCOCCNc1nc(N2CCN(C(=O)C(Cc3ccc(O)cc3)n3cc(C(N)CC(C)C)nn3)CC2)nc(N2CCN(C(=O)C(Cc3cc4ccccc4[nH]3)n3cc(C(N)Cc4ccc(O)cc4)nn3)CC2)n1 (stereo unspecified) 12%, Cc1ccc(NC(=O)c2cc(N3C(=O)CCC3=O)ccc2N2CCOCC2)cc1 -2.1% [at 20 µM], COc1cc(/C=C2/N=C(C3CCCCC3)OC2=O)cc(OC)c1OC -1.6%, CCOC(=O)N1CCC(N2CCN(c3cc(C)ccc3C)CC2)CC1 11.6%, COc1cc(OC)cc(C(=O)NCC(=O)OCc2cc(=O)oc3cc(OC)ccc23)c1 9.7%, O=S(=O)(Nc1cccc2ccccc12)c1ccccc1 -10.6%, CCCCC(CC)C(=O)NCc1ccc(F)cc1 (stereo unspecified) 8%, O=C(c1cccs1)N(C(=O)c1cccs1)c1ccc(Br)cn1 -21.5%, Cc1c(NS(=O)(=O)c2cccs2)cccc1-c1nc2cccnc2s1 6.3%, CCCC1=C(C(=O)OCC)C(c2c(C)nn(-c3ccccc3)c2Cl)C(C#N)=C(N)O1 (stereo unspecified) -61.5%, C/C(=N\NC(=O)Cc1ccc(Cl)cc1)c1ccccc1O -29.7% [at 20 µM], Cc1c(NC(=S)Nc2ccccc2C(F)(F)F)cccc1[N+](=O)[O-] 5.9%, Clc1ccc(SCc2cn3cccnc3n2)cc1 -15.8%, COC(=O)c1cc(C(=O)NCC2CCCCC2)cc([N+](=O)[O-])c1 7.5%, O=[N+]([O-])c1c(Nc2ccccc2O)ccc2nonc12 35.9%, COc1ccc(CNC(=S)NCc2ccc(Cl)cc2)cc1OC -4.7%, COCCOC(=O)c1[nH]c2c(c1C)C(=O)CC(c1ccc(OC)c(OC)c1)C2 (stereo unspecified) -5.3%, Cc1nc2c(-c3ccccc3)c(C)[nH]n2c(=O)c1Cc1ccccc1 -10.5% [at 20 µM], C/C(=N\NC(=O)COc1ccccc1-c1ccccc1)c1ccc(O)cc1O -14.4%, N#CC(C#N)=C1C=CC=CN1/C(=C\c1ccccc1)C(=O)c1cccs1 -1%, O=C(O)CNc1nc(-c2ccccc2)c2cc([N+](=O)[O-])ccc2n1 4.1%, C/C(=N\Nc1nc2ccccc2[nH]1)c1ccc(Cl)s1 20.9%, Cc1cc([N+](=O)[O-])nn1CC(=O)NCCc1c[nH]c2ccccc12 4.9%, CC(C)N(C(=O)COC(=O)c1ccccc1C(=O)c1ccc(Cl)c([N+](=O)[O-])c1)C(C)C 24.3%, O=C1CC(Cc2ccccc2)C(=O)N1CCCn1ccnc1 (stereo unspecified) -24.1%, S=c1sc2c(N3CCOCC3)ncnc2n1-c1ccccc1 -30.9%, Oc1ccc(N=Nc2ccc3c(c2)OCCO3)c(O)c1 34.9%, COC(=O)CC(N)c1ccc(OC)c2ccccc12 (stereo unspecified) 15.2%, Cc1cc(C)n2nc(SCC(=O)NC3CCCCC3)nc2n1 -29.2%, COc1ccc(/C=C/C(=O)OCC(=O)N2CC(=O)Nc3ccccc32)cc1S(=O)(=O)N1CCOCC1 -27.5%, N=C1/C(=C\c2ccc(-c3cccc(Cl)c3)o2)C(=O)N=C2SC=C(c3ccccc3)N12 29.8%, CS(=O)(=O)Nc1cccc2cccnc12 30.9%, Cc1cccc(NS(=O)(=O)c2ccccc2)n1 12.4%, O=C(Nc1ccnc(-c2cccnc2)n1)c1ccc(Cl)cc1 -18.4%, COc1ccc(NC(=O)/C(Cl)=C(/Cl)S(=O)(=O)Cc2ccccc2)cn1 58.9%, CCCN1C2CCCC1CC(NC(=O)c1ccc(F)cc1)C2 (stereo unspecified) 22.4%, O=C(CN1CCN(c2ccc(F)cc2)CC1)OCc1ccccc1 21.3%

inhibition, active:
O=C(NCc1ccccc1)c1c(Cl)nc(Cl)c(Cl)c1Cl 58.5%, O=C(Nc1nnc(-c2ccc3c(c2)OCCO3)o1)c1ccc(Cc2ccccc2)cc1 51.8%, O=C1C(Oc2ccccc2)C(c2ccc3c(c2)OCO3)N1CCc1ccc(F)cc1 (stereo unspecified) 64%, Cc1[nH][nH]c(=O)c1C(c1c(C)[nH][nH]c1=O)c1cn(Cc2ccc(F)cc2)c2ccccc12 53.6%, C/C(=N\NC(=O)c1ccc(F)cc1)c1ccccn1 86.6%, Cc1nc2c(-c3ccc(Cl)cc3)c(C)[nH]n2c(=O)c1Cc1ccccc1 51%, CN1C(=CC=C2C=C(I)C(=O)C(I)=C2)C(C)(C)c2ccccc21 68.2%
